# Assay results published in ChEMBL document CHEMBL4513216, “Probing the Open Global Health Chemical Diversity Library for Multistage-Active Starting Points for Next-Generation Antimalarials” (ACS Infect Dis, 2020).
# Among all 65,000 compounds or so, about 2,100 (3.2%) showed an effect of 50% or more. The median lay at about -52%. The sample as a whole holds a higher share of strong results than the screen did.
# Tested on: Plasmodium falciparum
# Test: Screen against P. falciparum Asexual Blood Stage (ABS), at 5uM
# Type: functional, Dd2
# Conditions: tested at 5 uM
row,SMILES,INHIBITION [%]
1,CCOc1ncccc1CNCc1c(C(C)C)nn(C)c1N(C)C,-7.19
2,CS(=O)(=O)NCCCN1CCCCC1c1cc2ccccc2[nH]1 (configuration not stated),58.9
3,O=C(c1ccc(S(=O)(=O)NCCc2ccncc2)cc1)N1CCCC1,-36.5
4,COc1cc(N2C[C@@H]3COC[C@]3(COCc3ccncc3)C2)ncn1,-1.95
5,Cc1cccc(OCCNC(=O)CN2CCCC2c2noc(C)n2)c1 (configuration not stated),31.6
6,Cc1nn(C)c(N(C)C)c1CNCc1ccc2c(c1)OCO2,35.3
7,CC(=O)N(Cc1ncc(C(C)C)o1)C1CCN(Cc2cc(C)no2)C1 (configuration not stated),59
8,Cn1cncc1CN1CCCC1c1cncc(Oc2ccc(F)cc2)n1 (configuration not stated),-32.7
9,CCN(CC)C(CNS(=O)(=O)NCc1ccccc1)c1ccco1 (configuration not stated),67
10,O=C(COc1ccc(F)cc1)N1CCO[C@H]2[C@@H](OCC3CC3)CC[C@@H]21,-24
11,O=C(C1=COCCO1)N1CC(Oc2nc3c(C(F)(F)F)cccc3s2)C1,-41.7
12,O=S(=O)(c1cccs1)N1CCCC2(COCCN(c3cccnc3)C2)C1 (configuration not stated),-39.7
13,Brc1csc(-c2noc(C3COCCO3)n2)c1 (configuration not stated),-301
14,O=C(C[C@@H]1COC[C@H]2CN(Cc3ccncc3)C[C@@H]12)N1CCOCC1,-108
15,O=C1NCCCC[C@@H]1NC(=O)C1(N2CCCCC2)Cc2ccccc2C1,-107
16,c1cc(CN2CCCC2)cc(-n2ccnc2-c2ccncc2)c1,6.67
17,CC(=O)N1CCN(CCNS(=O)(=O)c2cc(F)cc(F)c2)CC1,-113
18,CN1CCO[C@@H]2CN(S(=O)(=O)c3ccccc3)C[C@@H]2C1,-17.9
19,Cc1cc(Cl)cc(C)c1CNC1CCN(CC(=O)N(C)C)CC1,54.4
20,CC(=O)Cn1c(C)cc(=O)c2cc(F)ccc21,-152
21,COC(=O)NCC(=O)NCC1(c2c(F)cccc2F)CCCC1,69.7
22,O=S(=O)(Cc1cccc(Cl)c1)CC(O)Cn1cccn1 (configuration not stated),-0.894
23,CC(C)(C)c1ccc(S(=O)(=O)CCN2CCNC(=O)CC2)cc1,-97.7
24,CC1=N[C@@]2(CC[C@@H]3CN(Cc4ccccc4F)C[C@@H]32)C(=O)N1CC1CC1,67.6
25,CC(C#N)CSc1ccccc1NCC(=O)NC(C1CC1)C1CC1 (configuration not stated),56.3
26,O=C(NC1CC1)N1CCc2ccc(=O)n(CCN3CCCC3)c2CC1,-113

row,SMILES,INHIBITION [%]
1,Cc1ccc(CN2CC3(CCN(C(=O)c4cscn4)C3)C2)o1,-13.6
2,CCOC1CCC2(CCN(C(=O)c3csnn3)CC2)c2ccccc21 (configuration not stated),-79.6
3,COC1[C@@H]2CC[C@H]1CN(c1nc(C)nc3sccc13)C2 (some centres not stated),-88.3
4,COc1cccc(OC)c1-c1ccnc2cc(CC(=O)NC(C)C)nn12,-158
5,CC(C)n1cc(C(=O)N2CCN(c3cccc(C(F)(F)F)c3)CC2)cn1,-46.5
6,CN1CCNCC(Cc2cnc3ccccc3c2)C1 (configuration not stated),-67.9
7,Cn1ccnc1CN1CCCCC1c1nc(-c2ccccc2)no1 (configuration not stated),-149
8,O=C(CNCC1(O)CCCN(Cc2cccc(F)c2F)C1=O)NC1CC1 (configuration not stated),-93.9
9,O=C1CC[C@H]2[C@H](CCN2c2ncccn2)N1c1ccccc1,-72.8
10,CC(C)(C)NC(=O)N1CCC(Oc2ccc(C(F)(F)F)cn2)CC1,-12
11,Cc1ccc(=O)n(CC2(O)CCN(Cc3c(F)cccc3F)CC2)n1,-42.4
12,COc1cccc(CN2CCCC(Nc3cccc(F)c3)C2)c1O (configuration not stated),67.3
13,CC(C)c1ccc(-n2nnc(C(=O)O)c2-c2ccccn2)cc1,-101
14,CC(C)C(=O)N1CCC2(CCN2CC2CC2)C1 (configuration not stated),-74.5
15,Cc1cc(-c2nccs2)nc(C2CCN(Cc3cccs3)CC2)n1,16.1
16,OCCN1CCC2(CCc3cc(-c4ccoc4)ccc32)CC1,61.2
17,CN(Cc1noc(C2CC2)n1)C1CCN(Cc2cccc(F)c2F)C1 (configuration not stated),26.6
18,C=C1C(C)(C)[C@@H]2CC[C@]1(C(=O)N1CCC(n3cc(CO)nn3)CC1)C2,-90.8
19,O=C1Nc2ccccc2CN(CC2CC2)C12CCNC2 (configuration not stated),-2.03
20,CN(C)[C@@H]1C[C@@H](CO)N(C(=O)Nc2ccc(SC(F)(F)F)cc2)C1,7.77
21,O=C(NC[C@H]1OC[C@@H](NC2CCC2)[C@@H]1O)Nc1ccccc1,-141
22,Cn1nc(COCC2CC2)c2c1CCN(Cc1cccs1)C2,-41.4
23,c1ncn(Cc2ccc(CNCc3ccc4c(c3)OCCO4)cc2)n1,0.0598
24,CN1CCN(C[C@@H]2OC[C@H]3CN(CCc4ccccc4)CC[C@H]32)CC1,66.1
25,Fc1cccc(-c2nnn3c2COC(CNCc2ccsc2)C3)c1 (configuration not stated),-82.8
26,N#Cc1cccc(S(=O)(=O)N2CCCCC2CCN2CCCC2)c1 (configuration not stated),-4
